These results are taken from PubChem BioAssay (NCATS).

The structures appear in SMILES notation. Several values for one entry are separate records, joined by “and”; a condition that tells them apart may be missing. Equal values may be shown once. Results filed as inconclusive are left out. Some structures have more than one record in an assay (separate samples or runs), and their calls can disagree. Activity calls are given as the source filed them. Unless noted, calls come from the whole dose curve; as a rule, active = well fitted curve in the direction sought with a large enough effect; inconclusive = small, poorly fitted or top-dose-only effect, or another doubt; inactive = no such curve, though single readings can be large; an effect the other way counts as inactive or inconclusive.

For test [1], the target named is Calcium and integrin-binding protein 1 (Homo sapiens) (UniProt Q99828). Kind of test: Primary qHTS for Identification of Calcium Integrin Binding Protein 1 (CIB1) Competitor (AID 1508620). Note: potency is the fitted concentration of half-maximal effect. In outline: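 Fluorescence polarization competition: CIB1-GST (1 uM final) preincubated with compound 15 min at room temperature, then FITC-labeled alphaIIb peptide (100 nM final) added for another 15 min. Polarization read at Ex 480/Em 540.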
Calcium and integrin-binding protein 1 (Homo sapiens), sequence (Q99828 whole entry, looked up): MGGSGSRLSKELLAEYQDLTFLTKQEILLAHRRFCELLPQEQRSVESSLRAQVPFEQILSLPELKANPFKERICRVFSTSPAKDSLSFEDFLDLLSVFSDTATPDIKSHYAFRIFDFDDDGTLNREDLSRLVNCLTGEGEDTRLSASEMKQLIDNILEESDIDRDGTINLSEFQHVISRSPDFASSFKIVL

The target of test [2] is Cytochrome P450 2D6 (Homo sapiens) (UniProt P10635). Kind of test: Cytochrome P450 family 2 subfamily D member 6 (CYP2D6) small molecule antagonists: luciferase biochemical (cell-free) qHTS assay (AID 1645840; active = well fitted curve in the direction sought with a large enough effect in the repeat runs; an effect the other way counts as inactive or inconclusive; note: nearly all actives have a fitted effect of over 55% in size; note: potency is the fitted concentration of half-maximal effect). In outline:
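P450-Glo CYP2D6 system: proluciferin substrate converted by enzyme to luciferin, read by luminescence proportional to activity. Enzyme-substrate mix with compound 10 min at room temperature, then NADPH regeneration 1 h before detection reagent.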

Test [3] concerns the target Cytochrome P450 2C9 (Homo sapiens) (UniProt P11712). Kind of test: Cytochrome P450 family 2 subfamily C member 9 (CYP2C9) small molecule antagonists: luciferase biochemical (cell-free) qHTS assay (AID 1645842; active = well fitted curve in the direction sought with a large enough effect in the repeat runs; an effect the other way counts as inactive or inconclusive; note: nearly all actives have a fitted effect of over 55% in size; note: potency is the fitted concentration of half-maximal effect). Summed up: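 P450-Glo CYP2C9 system: proluciferin substrate with enzyme in mix containing 0.4% BSA, 10 min at room temperature, then NADPH regeneration solution added and incubated 1 h at 37C. Detection reagent stopped reaction; luminescence read after 20 min as RLU.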

Test [4] is described as follows: Primary qHTS for inhibitors of nuclear receptor binding SET domain protein 2 (NSD2) in an isogenic RCH-ACV NSD2 p.E1099K mutant (9B) (AID 1645876). Note: nearly all actives have a fitted effect of over 70% in size. Note: potency is the fitted concentration of half-maximal effect.
Test [5] in a line: Primary qHTS for inhibitors of nuclear receptor binding SET domain protein 2 (NSD2) in an RCH-ACV wild type WT cells (2C) (AID 1645877). Note: nearly all actives have a fitted effect of over 70% in size. Note: potency is the fitted concentration of half-maximal effect.
The nature of test [6]: Primary qHTS for inhibitors of La Crosse Virus (LACV) - induced cell death in SH-SY5Y cells (AID 1508616).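 Note: top concentration of the series differs between compounds; higher means more rescue of cells from virus-induced death.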 In outline: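 Cytopathicity rescue screen: compounds pinned onto SH-SY5Y cells, which are then infected with LACV (MOI 0.01) and held 6 days at 37C. Percent activity is scaled between infected DMSO control and uninfected DMSO control.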
Test [7] is described as follows: Primary qHTS for small molecule stabilizers of the endoplasmic reticulum resident proteome: Secreted ER Calcium Modulated Protein (SERCaMP) assay (AID 1508630). In outline:
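The SH-SY5Y reporter protocol was run at 3 concentrations up to 38.3 uM (primary) or 11 concentrations (follow-up): 16 h compound, 100 nM thapsigargin for 4 h, then extracellular luciferase luminescence.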

The nature of test [8]: A High-Content qHTS Against Drug Library for the Identification of Small Molecules that Inhibit DYT1 Early Onset Primary Dystonia-Associated Cell Pathology (AID 1645839; calls by dose curve; note: series mostly up to about 46 µM). In outline:
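Induced EGFP-delE TorsinA cells are imaged after 48 h of compound treatment. Punctate fusion-protein distribution gives the %pathology value, while nuclei counts flag toxicity. Wild-type EGFP-hTOR1A cells define the normal pattern.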

Test [9] concerns the target Calcium and integrin-binding protein 1 (Homo sapiens) (UniProt Q99828). Kind of test: Validation qHTS for Identification of Calcium Integrin Binding protein 1 (CIB1) Competitor (AID 1508618). Summed up:
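In this qHTS validation, the LOPAC set (up to 114 uM) was tested for blocking CIB1 binding to a fluorescein-tagged alphaIIb peptide, with FP detection at 480/540 nm.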

The target of the next test is Papain (Carica papaya) (UniProt P00784). Kind of test: Primary qHTS assay for inhibitors of the protease papain (AID 1645873).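 Note: papain turnover of Z-FR-AMC read as the AMC fluorescence gain over 10 min; series mostly up to about 50 µM.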
Papain (Carica papaya), sequence (P00784 whole entry, looked up): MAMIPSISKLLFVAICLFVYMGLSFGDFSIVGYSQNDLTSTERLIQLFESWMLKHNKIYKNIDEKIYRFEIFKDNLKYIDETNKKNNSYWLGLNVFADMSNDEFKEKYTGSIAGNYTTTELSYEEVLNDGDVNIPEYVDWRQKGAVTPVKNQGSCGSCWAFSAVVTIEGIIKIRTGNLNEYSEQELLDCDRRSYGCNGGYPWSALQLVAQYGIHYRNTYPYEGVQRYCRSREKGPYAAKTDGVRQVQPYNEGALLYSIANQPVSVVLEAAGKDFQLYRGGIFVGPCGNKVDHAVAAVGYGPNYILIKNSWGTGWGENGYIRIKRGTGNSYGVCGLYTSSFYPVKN
Test [10] deals with Rap guanine nucleotide exchange factor 3 (Homo sapiens) (UniProt O95398). Kind of test: Confirmatory qHTS for antagonist of cAMP-regulated guanine nucleotide exchange factor 3 (EPAC1) (AID 1645880). Note: nearly all actives have a fitted effect of over 55% in size. Summed up:
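Released BODIPY-GDP fluoresces less than Rap1-bound BODIPY-GDP; the signal is followed at 480/540 nm at 5-min intervals over 30 min, after 5 min at room temperature. Reactions contain 100 nM EPAC1, 250 nM RAP1B-BODIPY-GDP and 50 uM GDP; results are normalized to ATA and DMSO.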

Cytochrome P450 2C9 (Homo sapiens), sequence (P11712 whole entry, looked up): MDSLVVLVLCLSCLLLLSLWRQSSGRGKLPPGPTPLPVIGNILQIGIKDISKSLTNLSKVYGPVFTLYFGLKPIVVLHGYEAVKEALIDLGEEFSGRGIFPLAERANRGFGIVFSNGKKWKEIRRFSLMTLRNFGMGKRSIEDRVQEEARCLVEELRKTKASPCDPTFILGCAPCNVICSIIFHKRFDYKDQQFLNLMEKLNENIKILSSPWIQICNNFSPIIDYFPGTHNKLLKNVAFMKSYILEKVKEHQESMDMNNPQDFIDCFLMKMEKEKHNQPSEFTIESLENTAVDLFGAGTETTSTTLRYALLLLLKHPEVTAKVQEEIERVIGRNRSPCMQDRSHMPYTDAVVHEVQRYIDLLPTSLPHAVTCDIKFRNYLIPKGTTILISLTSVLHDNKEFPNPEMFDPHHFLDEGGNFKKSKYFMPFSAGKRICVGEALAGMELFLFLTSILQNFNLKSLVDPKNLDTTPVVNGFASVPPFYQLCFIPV
Cytochrome P450 2D6 (Homo sapiens), sequence (P10635 whole entry, looked up): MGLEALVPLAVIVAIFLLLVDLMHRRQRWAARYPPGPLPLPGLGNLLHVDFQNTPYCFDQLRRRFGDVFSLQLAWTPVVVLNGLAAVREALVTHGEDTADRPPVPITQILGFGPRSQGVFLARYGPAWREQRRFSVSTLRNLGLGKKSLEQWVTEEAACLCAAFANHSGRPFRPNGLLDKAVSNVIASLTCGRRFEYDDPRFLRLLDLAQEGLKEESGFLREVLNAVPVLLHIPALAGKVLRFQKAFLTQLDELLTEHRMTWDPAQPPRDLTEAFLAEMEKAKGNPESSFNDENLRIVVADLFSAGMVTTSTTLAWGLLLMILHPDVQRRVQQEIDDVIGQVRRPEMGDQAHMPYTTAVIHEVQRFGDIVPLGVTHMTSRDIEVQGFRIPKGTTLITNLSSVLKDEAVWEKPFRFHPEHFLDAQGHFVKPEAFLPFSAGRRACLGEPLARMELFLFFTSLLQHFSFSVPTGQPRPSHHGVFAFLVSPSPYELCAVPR
Rap guanine nucleotide exchange factor 3 (Homo sapiens), sequence (O95398 whole entry, looked up): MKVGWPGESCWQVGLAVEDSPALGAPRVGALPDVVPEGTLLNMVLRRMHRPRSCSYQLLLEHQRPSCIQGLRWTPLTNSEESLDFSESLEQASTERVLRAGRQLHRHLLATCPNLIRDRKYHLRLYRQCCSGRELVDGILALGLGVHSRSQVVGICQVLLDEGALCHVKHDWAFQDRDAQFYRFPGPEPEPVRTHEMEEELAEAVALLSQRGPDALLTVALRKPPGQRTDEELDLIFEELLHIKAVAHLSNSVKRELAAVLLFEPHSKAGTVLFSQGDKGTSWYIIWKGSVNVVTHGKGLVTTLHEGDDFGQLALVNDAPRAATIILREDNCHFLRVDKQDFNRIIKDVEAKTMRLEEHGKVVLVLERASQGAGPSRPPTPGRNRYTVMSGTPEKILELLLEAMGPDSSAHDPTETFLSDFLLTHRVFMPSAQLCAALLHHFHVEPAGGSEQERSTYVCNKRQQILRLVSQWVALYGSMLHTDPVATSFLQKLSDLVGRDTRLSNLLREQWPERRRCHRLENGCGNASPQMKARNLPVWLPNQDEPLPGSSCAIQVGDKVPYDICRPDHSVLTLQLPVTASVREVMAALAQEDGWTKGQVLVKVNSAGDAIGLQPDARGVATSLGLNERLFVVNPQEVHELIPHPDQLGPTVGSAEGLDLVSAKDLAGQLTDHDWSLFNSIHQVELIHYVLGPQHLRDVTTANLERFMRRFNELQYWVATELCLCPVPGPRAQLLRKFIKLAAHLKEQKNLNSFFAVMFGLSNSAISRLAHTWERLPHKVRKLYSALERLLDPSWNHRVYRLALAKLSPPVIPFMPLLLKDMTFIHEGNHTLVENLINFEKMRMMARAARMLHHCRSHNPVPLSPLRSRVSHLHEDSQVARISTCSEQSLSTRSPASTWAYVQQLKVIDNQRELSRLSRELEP

Regarding `COc1c(O)cc2c(c1O)[C@@H]1O[C@H](CO)[C@@H](O)[C@H](O)[C@H]1OC2=O`, the Potency result in test [1], in [2], in test [3], in test [4] and in test [5] was “inactive” in each case.
With `COCCCOc1ccnc(CS(=O)c2nc3ccccc3[nH]2)c1C` (stereo unspecified), the Potency entry in [6], in test [7], in test [8], in test [2], in test [4] and in test [5] was “inactive” each time. The Potency is 39.8 µM (active) and inactive in test [1]; “inactive and 15.1 µM (active)” in test [3].
On to `Cc1ncc([N+](=O)[O-])n1CC(C)O` (stereo unspecified), for which the Potency entry in test [6], in [1], in test [7], in test [8], in [2] and in test [3] was “inactive” throughout. Also, the Potency entry in test [4] and in test [5] was “inactive” throughout.
As for `Cc1cc(Cl)ccc1OCCCC(=O)NO`, the result in [9] was inactive. Further, the Potency result (in test [1]; in test [7]; with Papain (Carica papaya)) was “inactive” throughout. Also, the Potency is 1.48 µM (active) in test [4] and 1.66 µM (active) in [5].
On to `COc1cc(C(C)=O)ccc1OCCCN1CCC(c2noc3cc(F)ccc23)CC1`, for which the Potency entry in test [6], in test [1], in test [7] and in test [3] was “inactive” throughout. In [2], the Potency is 5.49 µM (active).
In the case of `CCCCCCCCCCCCCCCCCCCCCCO`, the Potency result in test [1], in test [7], in test [4] and in test [5] was “inactive” each time.
Turning to `CCCCc1ccc2nc(NC(=O)OC)[nH]c2c1`, the Potency result in test [6], in test [1], in test [7], in [8] and in test [3] was “inactive” in each case. Moreover, the Potency in test [4] was 53.1 nM (active) and 166 nM (active); in [5] it was 47.3 nM (active) and 118 nM (active).
On to `CN(C)c1ccc2nc3ccc(=[N+](C)C)cc-3sc2c1`, for which the Potency result in [6] and in test [7] was “inactive” each time. The Potency in test [4] is 1.32 µM (active) and 2.37 µM (active); in test [5], 1.32 µM (active) and 2.37 µM (active).
Turning to `C[Se]CCC(N)C(=O)O` (stereo unspecified), the Potency entry in [1], in [7], in [4] and in test [5] was “inactive” each time.
For the molecule `Oc1ccc2ccccc2c1SSc1c(O)ccc2ccccc12`, the Potency entry in test [6] is “inactive”. In test [4], the Potency was 23.5 µM (active) and 16.4 µM (active).
In the case of `O=c1oc2cc(O)ccc2s1`, the Potency result in [1], in test [7], in test [2] and in [3] was “inactive” throughout. Further, the Potency in [4] and in test [5] was 20.9 µM (active) in each case.
On to `CNC[C@@H](O)[C@@H](O)[C@H](O)[C@H](O)CO`, for which the Potency entry in test [1] and in [7] was “inactive” in each case.
As for `CCOc1cc(CC(=O)N[C@@H](CC(C)C)c2ccccc2N2CCCCC2)ccc1C(=O)O`, the Potency result in test [1], in [7], in test [2], in test [3], in [4] and in [5] was “inactive” in each case. Further, the Potency entry in test [10] was “inactive”.
Regarding `CCCCN(CCCC)CCC(O)c1cc2c(Cl)cc(Cl)cc2c2cc(C(F)(F)F)ccc12` (stereo unspecified), the Potency entry in [1], in test [7] and in test [3] was “inactive” each time. Also, the Potency in test [2] was 0.55 µM (active); in test [4] it was 13.3 µM (active); in [5], 16.6 µM (active).
For the molecule `CCCc1cc(=O)[nH]c(=S)[nH]1`, the Potency result in test [6], in test [7], in test [8], in test [2], in test [3] and in test [4] was “inactive” each time. The Potency result in [5] was “inactive”.
Consider `CCOC(=O)C1=C(O)C(=O)N(Cc2ccccc2)C1`, for which the result in test [9] was inactive. For the same molecule, the Potency entry (in test [1]; in test [7]; with Papain (Carica papaya); in [4]; in [5]) was “inactive” in each case.
Turning to `CN(C)C(=O)[C@H](O)[C@H](Cc1ccccc1)NC(=O)c1cc2cc(Cl)ccc2[nH]1`, the result in test [9] was inactive. The Potency entry (in test [1]; in test [7]; with Papain (Carica papaya)) was “inactive” in each case.
